{"source": "paper PMC11062922", "about": "(Nature Chemical Biology, 2023)", "parameters_in_all_cases": "species or system human, MV4-11 + K-562 + COLO205 + SK-N-BE2 + OVCAR-8", "key": {"ATM": {"test_system": "ATM", "details": "read-out: apparent Kd, compound concentrations: 100 nM and 1000 nM (sheet 'Samples'), n = 1"}, "CDC42BPG": {"test_system": "CDC42BPG", "details": "read-out: apparent Kd; compound concentrations: 100 nM and 1000 nM (sheet 'Samples'), CATDS: 9.9527078318265502E-2; n = 1"}, "DCTPP1": {"test_system": "DCTPP1", "details": "read-out: apparent Kd; compound concentrations: 100 nM and 1000 nM (sheet 'Samples'), CATDS: 8.8490675480642905E-2; n = 1"}, "DDR2": {"test_system": "DDR2", "details": "read-out: apparent Kd; compound concentrations: 100 nM and 1000 nM (sheet 'Samples'), CATDS: 8.0656162840652496E-2; n = 1"}, "FLT3": {"test_system": "FLT3", "details": "read-out: apparent Kd; compound concentrations: 100 nM and 1000 nM (sheet 'Samples'), CATDS: 8.7421379442902306E-2; n = 1"}, "IRAK4": {"test_system": "IRAK4", "details": "read-out: apparent Kd; compound concentrations: 100 nM and 1000 nM (sheet 'Samples'), CATDS: 7.99000406569913E-2; n = 1"}, "MYLK3": {"test_system": "MYLK3", "details": "read-out: apparent Kd; compound concentrations: 100 nM and 1000 nM (sheet 'Samples'), CATDS: 0.35041871443296002; n = 1"}, "PIM2": {"test_system": "PIM2", "details": "read-out: apparent Kd; compound concentrations: 100 nM and 1000 nM (sheet 'Samples'), CATDS: 8.1354023438197698E-2; n = 1"}, "PRKAG1": {"test_system": "PRKAG1", "details": "read-out: apparent Kd; compound concentrations: 100 nM and 1000 nM (sheet 'Samples'), CATDS: 8.6524001120503097E-2; n = 1"}, "TNIK": {"test_system": "TNIK", "details": "read-out: apparent Kd; compound concentrations: 100 nM and 1000 nM (sheet 'Samples'), CATDS: 9.2286016750468006E-2; n = 1"}, "AKT2": {"test_system": "AKT2", "details": "read-out: apparent Kd; compound concentrations: 100 nM and 1000 nM (sheet 'Samples'), CATDS: 0.43921962783060797; n = 1"}, "MAP2K3": {"test_system": "MAP2K3", "details": "read-out: apparent Kd; compound concentrations: 100 nM and 1000 nM (sheet 'Samples'), CATDS: 0.58030400025916395; n = 1"}, "ARAF": {"test_system": "ARAF", "details": "read-out: apparent Kd; compound concentrations: 100 nM and 1000 nM (sheet 'Samples'), CATDS: 5.7058151547421603E-2; n = 1"}, "AURKB": {"test_system": "AURKB", "details": "read-out: apparent Kd; compound concentrations: 100 nM and 1000 nM (sheet 'Samples'), CATDS: 7.6313270646160003E-2; n = 1"}, "CDK10": {"test_system": "CDK10", "details": "read-out: apparent Kd; compound concentrations: 100 nM and 1000 nM (sheet 'Samples'), CATDS: 4.7356603246951401E-2; n = 1"}, "EIF2AK1": {"test_system": "EIF2AK1", "details": "read-out: apparent Kd; compound concentrations: 100 nM and 1000 nM (sheet 'Samples'), CATDS: 9.9444074650609393E-2; n = 1"}, "FN3K": {"test_system": "FN3K", "details": "read-out: apparent Kd; compound concentrations: 100 nM and 1000 nM (sheet 'Samples'), CATDS: 5.2169605073521003E-2; n = 1"}, "ICK": {"test_system": "ICK", "details": "read-out: apparent Kd; compound concentrations: 100 nM and 1000 nM (sheet 'Samples'), CATDS: 4.7896181585756002E-2; n = 1"}, "LATS1": {"test_system": "LATS1", "details": "read-out: apparent Kd; compound concentrations: 100 nM and 1000 nM (sheet 'Samples'), CATDS: 4.4770495584516998E-2; n = 1"}, "MAP2K5": {"test_system": "MAP2K5", "details": "read-out: apparent Kd; compound concentrations: 100 nM and 1000 nM (sheet 'Samples'), CATDS: 0.11655274425704; n = 1"}, "MAP3K2": {"test_system": "MAP3K2", "details": "read-out: apparent Kd; compound concentrations: 100 nM and 1000 nM (sheet 'Samples'), CATDS: 4.6082371307615597E-2; n = 1"}, "MAP3K4": {"test_system": "MAP3K4", "details": "read-out: apparent Kd; compound concentrations: 100 nM and 1000 nM (sheet 'Samples'), CATDS: 4.8228704879059399E-2; n = 1"}, "MAP4K1": {"test_system": "MAP4K1", "details": "read-out: apparent Kd; compound concentrations: 100 nM and 1000 nM (sheet 'Samples'), CATDS: 4.8558197444370697E-2; n = 1"}, "MAP4K2": {"test_system": "MAP4K2", "details": "read-out: apparent Kd; compound concentrations: 100 nM and 1000 nM (sheet 'Samples'), CATDS: 5.6009475369740498E-2; n = 1"}, "MAP4K3": {"test_system": "MAP4K3", "details": "read-out: apparent Kd; compound concentrations: 100 nM and 1000 nM (sheet 'Samples'), CATDS: 7.0202424980237099E-2; n = 1"}, "NEK1": {"test_system": "NEK1", "details": "read-out: apparent Kd; compound concentrations: 100 nM and 1000 nM (sheet 'Samples'), CATDS: 8.0496381389801502E-2; n = 1"}, "NEK2": {"test_system": "NEK2", "details": "read-out: apparent Kd; compound concentrations: 100 nM and 1000 nM (sheet 'Samples'), CATDS: 4.3015896259207202E-2; n = 1"}, "PKMYT1": {"test_system": "PKMYT1", "details": "read-out: apparent Kd; compound concentrations: 100 nM and 1000 nM (sheet 'Samples'), CATDS: 4.44842965705885E-2; n = 1"}, "PTK6": {"test_system": "PTK6", "details": "read-out: apparent Kd; compound concentrations: 100 nM and 1000 nM (sheet 'Samples'), CATDS: 5.5693628002095402E-2; n = 1"}, "RAF1": {"test_system": "RAF1", "details": "read-out: apparent Kd; compound concentrations: 100 nM and 1000 nM (sheet 'Samples'), CATDS: 4.9993718202349699E-2; n = 1"}, "CLK4": {"test_system": "CLK4", "details": "read-out: apparent Kd; compound concentrations: 100 nM and 1000 nM (sheet 'Samples'), CATDS: 0.213944296498185; n = 1"}, "CSNK1A1": {"test_system": "CSNK1A1", "details": "read-out: apparent Kd; compound concentrations: 100 nM and 1000 nM (sheet 'Samples'), CATDS: 0.24083982314133201; n = 1"}, "CSNK1D": {"test_system": "CSNK1D", "details": "read-out: apparent Kd; compound concentrations: 100 nM and 1000 nM (sheet 'Samples'), CATDS: 0.19928215700528701; n = 1"}, "FLT4": {"test_system": "FLT4", "details": "read-out: apparent Kd; compound concentrations: 100 nM and 1000 nM (sheet 'Samples'), CATDS: 0.192292703568538; n = 1"}, "RIPK2": {"test_system": "RIPK2", "details": "read-out: apparent Kd; compound concentrations: 100 nM and 1000 nM (sheet 'Samples'), CATDS: 0.39426216370123801; n = 1"}, "STK10": {"test_system": "STK10", "details": "read-out: apparent Kd; compound concentrations: 100 nM and 1000 nM (sheet 'Samples'), CATDS: 0.17094041462039; n = 1"}}, "note": "Where two headings read alike, the source gives them in different places."}
{"smiles": "NS(=O)(=O)c1cccc(N/C=C2\\C(=O)Nc3ccccc32)c1", "note": "[GW275616X]", "values": [{"measurement": "potency estimated from few doses", "setting": "ATM; CATDS: 0.21008347624398099", "value": 0.294, "unit": "µM"}, {"measurement": "potency estimated from few doses", "setting": "CDC42BPG", "value": 1.2, "unit": "µM"}, {"measurement": "potency estimated from few doses", "setting": "DCTPP1", "value": 1.6, "unit": "µM"}, {"measurement": "potency estimated from few doses", "setting": "DDR2", "value": 2.06, "unit": "µM"}, {"measurement": "potency estimated from few doses", "setting": "FLT3", "value": 1.65, "unit": "µM"}, {"measurement": "potency estimated from few doses", "setting": "IRAK4", "value": 2.11, "unit": "µM"}, {"measurement": "potency estimated from few doses", "setting": "MYLK3", "value": 0.137, "unit": "µM"}, {"measurement": "potency estimated from few doses", "setting": "PIM2", "value": 2.01, "unit": "µM"}, {"measurement": "potency estimated from few doses", "setting": "PRKAG1", "value": 1.69, "unit": "µM"}, {"measurement": "potency estimated from few doses", "setting": "TNIK", "value": 1.44, "unit": "µM"}]}
{"smiles": "Nc1c(C(=O)c2ccc(C#CCN3CCOCC3)cc2)cnn1-c1ccc(F)cc1", "note": "[RO1153136-000]", "values": [{"measurement": "potency estimated from few doses", "setting": "AKT2", "value": 2.59, "unit": "µM"}, {"measurement": "potency estimated from few doses", "setting": "MAP2K3", "value": 1.47, "unit": "µM"}]}
{"smiles": "Cc1ccccc1CC(=O)N1CCc2cc(-c3cn(C)c4ncnc(N)c34)ccc21", "note": "[GSK2603346A]", "values": [{"measurement": "potency estimated from few doses", "setting": "ARAF", "value": 0.942, "unit": "µM"}, {"measurement": "potency estimated from few doses", "setting": "AURKB", "value": 0.547, "unit": "µM"}, {"measurement": "potency estimated from few doses", "setting": "CDK10", "value": 1.45, "unit": "µM"}, {"measurement": "potency estimated from few doses", "setting": "EIF2AK1", "value": 0.36, "unit": "µM"}, {"measurement": "potency estimated from few doses", "setting": "FN3K", "value": 1.14, "unit": "µM"}, {"measurement": "potency estimated from few doses", "setting": "ICK", "value": 1.41, "unit": "µM"}, {"measurement": "potency estimated from few doses", "setting": "LATS1", "value": 1.68, "unit": "µM"}, {"measurement": "potency estimated from few doses", "setting": "MAP2K5", "value": 0.287, "unit": "µM"}, {"measurement": "potency estimated from few doses", "setting": "MAP3K2", "value": 1.55, "unit": "µM"}, {"measurement": "potency estimated from few doses", "setting": "MAP3K4", "value": 1.38, "unit": "µM"}, {"measurement": "potency estimated from few doses", "setting": "MAP4K1", "value": 1.36, "unit": "µM"}, {"measurement": "potency estimated from few doses", "setting": "MAP4K2", "value": 0.979, "unit": "µM"}, {"measurement": "potency estimated from few doses", "setting": "MAP4K3", "value": 0.632, "unit": "µM"}, {"measurement": "potency estimated from few doses", "setting": "NEK1", "value": 0.501, "unit": "µM"}, {"measurement": "potency estimated from few doses", "setting": "NEK2", "value": 1.89, "unit": "µM"}, {"measurement": "potency estimated from few doses", "setting": "PKMYT1", "value": 1.71, "unit": "µM"}, {"measurement": "potency estimated from few doses", "setting": "PTK6", "value": 0.991, "unit": "µM"}, {"measurement": "potency estimated from few doses", "setting": "RAF1", "value": 1.26, "unit": "µM"}]}
{"smiles": "Cc1nc2sc3c(N)ncnc3c2c(C)c1C", "note": "[RO4241984-000]", "values": [{"measurement": "potency estimated from few doses", "setting": "ATM; CATDS: 0.46387822436217502", "value": 0.322, "unit": "µM"}, {"measurement": "potency estimated from few doses", "setting": "CLK4", "value": 1.41, "unit": "µM"}, {"measurement": "potency estimated from few doses", "setting": "CSNK1A1", "value": 1.06, "unit": "µM"}, {"measurement": "potency estimated from few doses", "setting": "CSNK1D", "value": 1.71, "unit": "µM"}]}
{"smiles": "CCS(=O)(=O)c1ccc(OC)c(Nc2nccc(N(C)c3ccc4c(C)n[nH]c4c3)n2)c1.Cl", "note": "[GW654652C]", "values": [{"measurement": "potency estimated from few doses", "setting": "ATM; CATDS: 0.41438416433349501", "value": 0.228, "unit": "µM"}, {"measurement": "potency estimated from few doses", "setting": "FLT4", "value": 1.43, "unit": "µM"}, {"measurement": "potency estimated from few doses", "setting": "RIPK2", "value": 0.249, "unit": "µM"}, {"measurement": "potency estimated from few doses", "setting": "STK10", "value": 2.28, "unit": "µM"}]}
